Screening results as filed in PubChem BioAssay.
Pol iota inh: blocks human DNA polymerase iota activity | Q9UNA4 | Pol iota fluorescent replication assay, 10 min | Potency, µM (titrated, usually from 115 µM), for inactives: at the highest dose activity, negative = inhibition, hits mostly inhibitors | actives 1% (n = 390,000) | AID 588590; also: potency is read from the fitted curve at half-maximal effect
Target sequence (Q9UNA4 whole entry, looked up): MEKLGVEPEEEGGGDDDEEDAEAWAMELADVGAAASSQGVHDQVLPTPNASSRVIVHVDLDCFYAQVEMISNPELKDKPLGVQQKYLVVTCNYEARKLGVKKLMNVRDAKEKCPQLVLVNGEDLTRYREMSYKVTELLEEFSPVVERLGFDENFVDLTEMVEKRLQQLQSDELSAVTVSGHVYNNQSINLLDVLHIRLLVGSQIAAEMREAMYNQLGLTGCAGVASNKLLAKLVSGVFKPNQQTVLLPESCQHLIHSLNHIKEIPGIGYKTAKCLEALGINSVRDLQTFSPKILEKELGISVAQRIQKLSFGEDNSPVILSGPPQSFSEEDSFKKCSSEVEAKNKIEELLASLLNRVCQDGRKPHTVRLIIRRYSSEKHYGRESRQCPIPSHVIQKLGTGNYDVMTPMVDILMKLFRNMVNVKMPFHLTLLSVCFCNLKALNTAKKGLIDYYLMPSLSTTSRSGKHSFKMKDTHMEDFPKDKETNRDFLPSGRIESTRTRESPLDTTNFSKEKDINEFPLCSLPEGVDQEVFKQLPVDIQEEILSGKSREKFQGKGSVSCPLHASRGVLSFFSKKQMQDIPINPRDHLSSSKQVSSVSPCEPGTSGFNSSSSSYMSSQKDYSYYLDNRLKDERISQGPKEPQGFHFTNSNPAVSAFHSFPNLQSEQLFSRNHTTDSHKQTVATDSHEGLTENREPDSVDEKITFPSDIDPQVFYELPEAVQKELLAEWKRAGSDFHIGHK
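Fluorescent replication assay read twice, at 0 min and 10 min after adding 50 nM (final) substrate. Enzyme (10 nM) and compounds were first incubated 15 min at room temperature; enzyme-free buffer wells were negative controls.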
PI5P4K alpha inh: PI5P4K alpha (human) kinase inhibition. PI5P4Kalpha enzyme, ADP-Glo luminescence, 60 min; stronger effect = lower value. max response, %. actives 1.2% (n = 330,000). AID 652105; active = max response of -50% or lower; inconclusive = between -30% and -50%; inactive = -30% or higher; also: value at the top dose of about 77 µM; % is scaled to controls: 0 for no effect and ±100 for the full control effect
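PI5P4Kalpha ADP-Glo assay; 5 microM ATP final; 60 min RT reaction; HEPES pH 7.4/EGTA/CHAPS, 5% DMSO; controls lacking substrate or enzyme; luminescent end-point.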
Pol eta inh: inhibitors of human DNA polymerase eta; AID 588591; recombinant Pol eta, fluorescent DNA replication assay; actives 1.2% (n = 390,000); Q9Y253; Potency, µM (top dose mostly 114 µM), for inactives: top-dose activity change, negative = inhibition, usual class: inhibitors; also: potency is read from the fitted curve at half-maximal effect; % is scaled to controls: 0 for no effect and ±100 for the full control effect
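Fluorescent replication assay: 50 nM final substrate added after a 15 min room-temperature compound preincubation with 10 nM enzyme. Signal taken at 0 min and again at 10 min.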
POLB inh: DNA polymerase beta (human) inhibition | P06746 | Pol beta primer extension/strand displacement, fluorescence kinetic | Potency, µM (titrated, usually from 114 µM), inactives show at the top dose activity change, negative = inhibition, hits mostly inhibitors | actives 1.3% (n = 340,000); also: potency is read from the fitted curve at half-maximal effect; % is scaled to controls: 0 for no effect and ±100 for the full control effect
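Pol beta (10 nM) and compounds were preincubated 15 min at room temperature, then 50 nM substrate (final) started primer extension/strand displacement. Reads were taken at 0 and 10 min; concentration-response data were fitted to a four-parameter Hill equation.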
POLK inh: inhibitors of human DNA polymerase kappa; Potency, µM (top dose mostly 107 µM), for inactives: at the top dose activity, negative = inhibition, hits mostly inhibitors; purified Pol kappa, fluorescent DNA synthesis assay, 10 min; actives 0.53% (n = 400,000); also: potency is read from the fitted curve at half-maximal effect; % is scaled to controls: 0 for no effect and ±100 for the full control effect
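50 nM final substrate added after 15 min RT preincubation of 10 nM Pol kappa with compound; fluorescence read at 0 and 10 min.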
FEN1 inh: human FEN1 inhibition. Recombinant FEN1 flap cleavage, fluorescence, 15 min. Potency, µM (titrated, usually from 114 µM), for inactives: at the top dose activity change, negative = inhibition, usual class: inhibitors. actives 0.35% (n = 390,000). AID 588795; also: potency is read from the fitted curve at half-maximal effect; % is scaled to controls: 0 for no effect and ±100 for the full control effect; nearly all actives have a fitted effect of over 65% in size
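Steps: FEN1 (10 nM) dispensed; compound added by pin tool; 15 min at room temperature; substrate added to 50 nM final; reads at 0 min and 15 min; data normalized and fitted (four-parameter Hill).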
* hit, by the source's call; ? = inconclusive; . = no result given; [ ] = another dose, or the depositor's remark. Rows were chosen to be rich in hits. Some 2.8% of all compounds tested hit in one or more screens of this group. Unless noted, calls follow the shape of the dose curve; as a rule, active = well fitted curve in the direction sought with a large enough effect; inconclusive = small, poorly fitted or top-dose-only effect, or another doubt; inactive = no such curve, though single readings can be large; an effect the other way counts as inactive or inconclusive.

SMILES	Pol iota inh	PI5P4K alpha inh	Pol eta inh	POLB inh	POLK inh	FEN1 inh
Cc1cc(C)cc(NC(=O)CSc2nc3[nH]ncc3c(=O)[nH]2)c1	-3%	-4	-13%	6%	6%	1%
COc1ccc2c(c1)CC(NC(=O)Nc1ccc(NC(C)=O)cc1)CO2 (stereo unspecified)	10%	.	-8%	2%	-2%[60.1 µM]	-4%
c1ccc(Nc2nc(NCc3ccco3)c3ccccc3n2)cc1	143%	-21	-16%	-1%	-1%	-20%
O=C(Cc1ccc([N+](=O)[O-])cc1)N/N=C/c1ccc([N+](=O)[O-])o1	?	-19	3%	-13%	-34%	-22%
COc1ccc2c(c1)c1ncn(CCN3CCCCC3)c(=O)c1n2C	4%[58.9 µM]	.	-19%	-9%	0%	?
COc1ccc(Br)c(C(=O)Nc2cc3c(cc2N2CCOCC2)n(C)c(=O)n3C)c1	4%	.	6%	1%	8%	12%
Cc1sc(-n2c(C)cc(C=O)c2C)c(C(=O)O)c1C	35µM*	.	50µM*	?	-25%	5%
Cc1ccc(-c2nc3ccccc3s2)cc1NC(=S)NC(=O)c1cccc2ccccc12	-9%	20	-5%	1%	2%	3%
O=C(CC1N=C2c3ccccc3N=C(SCc3ccc(Cl)cc3)N2C1=O)NCc1ccco1 (stereo unspecified)	?	?	79µM*	?	?	-14%
CCN(CC)C(=O)CSc1nc2cc3c(cc2c(=O)n1CCCCCC(=O)NCc1ccc(OC)cc1)OCO3	89%	3	1%	?	-13%	-3%
Oc1c(Br)cc(/C=N/Nc2nncc3ccccc23)cc1Br	21%	-62*	?	-7%	-27%	?
COc1ccc(NC(=O)CNC(=O)Cn2c(C)cc3ccccc3c2=O)c(OC)c1	116%	-8	-16%	79µM*	-20%	4%
COc1ccc(N(CC(=O)N/N=C/c2ccco2)S(=O)(=O)c2ccccc2)cc1	?	.	89µM*	8.9µM*	-22%	-13%
Cn1c(=O)[nH]c2nc[nH]c2c1=O	-5%	0	-11%	.	-19%	-9%
Cc1[nH]c2c(ccc3cccnc32)c1C	65%	3	-18%	1%	-6%	0%
O=C1C2C3C=CC(C3)C2C(=O)N1c1ncn[nH]1 (stereo unspecified)	?	.	?	40µM*	-12%	4%
Cc1ccc(NC(=O)c2cc3c(=O)oc4ccc(C)cc4c3s2)nc1	.	.	.	32%	.	.
CCN1C(=O)[C@H]2[C@@H](c3ccc(-c4ccc(Cl)c(Cl)c4)c(OC)c3)N[C@@](C)(C(=O)OC)[C@H]2C1=O	?	-60*	-12%	.	3%	-4%
CC1=C(C(=O)OCc2ccccc2)C(c2ccc3ccccc3c2)NC(=O)N1CCCCCC(=O)O (stereo unspecified)	10%	?	-12%	-1%	-20%	15%
Cc1c(CC(=O)N2CCN(C(=O)C3COc4ccccc4O3)CC2)c(=O)oc2cc(O)c(Cl)cc12 (stereo unspecified)	22%	-51*	?	-11%	-16%	15%
Cc1ccc2c(c1)C1OCCC1C1N2C(=O)C2C(C(=O)O)C3C=CC21O3 (stereo unspecified)	?	.	?	40µM*	-30%	-1%
CCCCSc1nnc2n(-c3cccc(C)c3)c(=O)c3c4c(sc3n12)CCCC4	16%	.	0%	4%	-15%	10%
Cc1cc(C)c2oc(C(=O)Nc3ccc(S(=O)(=O)Nc4nccs4)cc3)cc(=O)c2c1	79µM*	-27	?	?	?	-18%
CCOc1ccc(C(=O)NCC(c2ccc3c(c2)OCO3)N2CCN(c3ccccc3F)CC2)cc1 (stereo unspecified)	6%	.	-24%	-1%	-4%[60.1 µM]	2%
S=c1[nH]nc2ccc3ccccc3n12	.	-61*	.	.	.	.
Cc1cccc(NC(=O)C2CCN(c3cnccn3)CC2)c1	28%	.	-6%	11%	-9%	15%
